# Measured values: PubChem BioAssay (Tox21)
# Unmarked numbers belong to inactive results. Inconclusive results are not listed. Where a call stands in place of a potency, no number is given. Calls of active or inactive are those of the source. Unless noted, the call rests on the fitted dose curve; in most records, active means well fitted curve in the direction sought with a large enough effect in the repeat runs; inconclusive means weak or mixed curves; inactive means no such curve, though single readings can be large; an effect the other way counts as inactive or inconclusive.
# Tests used:
# [1] = qHTS assay for small molecules that induce genotoxicity in human embryonic kidney cells expressing luciferase-tagged ATAD5 (AID 651632); further: nearly all actives have a fitted effect of over 15% in size
# Procedure, shortened: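 Genotoxicity read-out via ATAD5-luciferase: HEK293T cells, 16 hr compound incubation at 37C, Amplite detection.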
# [2] = qHTS assay for small molecules that induce genotoxicity in human embryonic kidney cells expressing luciferase-tagged ATAD5 - cell viability (AID 651634; calls by dose curve; further: nearly all actives have a fitted effect of over 25% in size; further: potency means the concentration at half of the fitted maximal effect)
# Procedure, shortened: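 Live-cell protease activity (CellTiter-Fluor, fluorescence) indicates viability. HEK293T cells with luciferase-tagged ATAD5; 15.5 hr compound treatment at 37C.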
# [3] = qHTS assay for small molecule disruptors of the mitochondrial membrane potential - cell viability (AID 720634; calls by dose curve; further: nearly all actives have a fitted effect of over 20% in size; further: potency means the concentration at half of the fitted maximal effect)
# Procedure, shortened: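 Human hepatoma HepG2 cells were treated for 1 hr with test chemicals, then given m-MPI dye and CellTiter-Glo. Cell viability reflects luminescence proportional to cellular ATP.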
# [4] = qHTS assay to test for compound auto fluorescence at 590 nm (red) in HepG2 cells (AID 720674)
# Procedure, shortened: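 HepG2 cells, 2,000 per well in MEM with 10% FBS, attached overnight at 37 C, then got 23 nL compound or DMSO. After 1 hr at 37 C, 5% CO2, red fluorescence was read at 540/590 nm against Rose Bengal sodium as reference.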
# [5] = qHTS assay to test for compound auto fluorescence at 460 nm (blue) in HEK293 cells (AID 720678)
# Procedure, shortened: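 After cell attachment (4-5 hr, 37C), compounds were pinned onto HEK293 monolayers in 10% dialyzed FBS medium. The blue channel (405/460 nm) was read following overnight culture. Equivalency was calculated against triamterene.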
# [6] = qHTS assay to test for compound auto fluorescence at 590 nm (red) in HEK293 cells (AID 720679)
# Procedure, shortened: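 Plates of HEK293 cells (10% dialyzed FBS) are treated with 23 nL compound or DMSO vehicle after a 4-5 hr attachment period, incubated overnight at 37C, and read for red fluorescence at 540/590nm.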
# [7] = qHTS assay for small molecule disruptors of the mitochondrial membrane potential (AID 720635); further: potency means the concentration at half of the fitted maximal effect
# Procedure, shortened: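 HepG2 cells exposed to compound 1 hr at 37C, then Mito-MPS dye 30 min. Ratio read of aggregate (540/590 nm) versus monomer (490/535 nm) fluorescence.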
# [8] = qHTS assay to test for compound auto fluorescence at 535 nm (green) in HepG2 cells (AID 720675)
# [9] = qHTS assay for small molecule agonists of the p53 signaling pathway - cell viability (AID 651633; calls by dose curve; further: nearly all actives have a fitted effect of over 30% in size; further: potency means the concentration at half of the fitted maximal effect)
# Procedure, shortened: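 p53RE-bla cells were treated with compound for 16 hours at 37 C. Cytotoxicity was then measured as CellTiter-Glo luminescence after 30 min at room temperature.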
Structure (SMILES),Potency [1],Potency [2],Potency [3],outcome [4],Potency [5],outcome [6],Potency [7],outcome [8],Potency [9],"fluorescence, relative to Rose Bengal [4]","fluorescence, % of triamterene [5]","fluorescence, % of fluorescent control [6]"
CCN(CC)CCNC(C(=O)OCCC(C)C)c1ccccc1 (stereo not given),inactive,inactive,inactive,inactive,inactive,inactive,–,–,–,–,–,–
O=C(Cl)c1ccc([N+](=O)[O-])cc1,inactive,inactive,inactive,inactive,inactive,inactive,inactive,inactive,–,–,–,–
CN1CCC[C@@H]1c1cccnc1,inactive,–,inactive,inactive,inactive,inactive,inactive,inactive,–,–,–,–
CCCCCOC(=O)c1ccc(O)cc1,–,–,–,inactive,inactive,–,6.94 µM (active),inactive,inactive,–,–,–
CCOc1ccc2[nH]cc(C(=O)NCc3ccccc3)c(=O)c2n1,inactive,inactive,inactive,inactive,inactive,inactive,8.63 µM (active),–,–,–,–,–
NCCCN(CCO)CCO,inactive,inactive,inactive,inactive,inactive,inactive,–,inactive,–,–,–,–
Cc1cc(O)ccc1N,inactive,inactive,–,inactive,inactive,inactive,–,–,–,–,–,–
CC1(C)CCC(C)(C)c2cc(NC(=O)c3ccc(C(=O)O)cc3)ccc21,inactive,–,inactive,inactive,inactive,inactive,24.8 µM (active),–,–,–,–,–
Cc1nc2ccccc2n1Cc1ccc(Cl)cc1,inactive,inactive,–,inactive,inactive,–,–,inactive,–,–,–,–
OCCC1CCCCN1 (stereo not given),inactive,inactive,inactive,inactive,inactive,inactive,–,–,–,–,–,–
CN(C)CC/C=C1\c2ccccc2COc2ccccc21,–,–,inactive,inactive,inactive,inactive,–,inactive,–,–,–,–
CCCCCC/C=C/C=O,inactive,inactive,inactive,inactive,inactive,inactive,–,inactive,–,–,–,–
O=[N+]([O-])c1cccc(Cl)c1Cl,inactive,inactive,inactive,inactive,inactive,inactive,inactive,inactive,–,–,–,–
NC(N)=NN=C(/C=C/c1ccc([N+](=O)[O-])o1)/C=C/c1ccc([N+](=O)[O-])o1,–,10.6 µM (active),18.8 µM (active),inactive,inactive,inactive,2.66 µM (active),inactive,2.37 µM (active),–,–,–
Cc1ccc(C(N)=O)cc1N,inactive,inactive,inactive,inactive,inactive,inactive,inactive,inactive,–,–,–,–
CC(C)(C)c1cc(O)c(C(C)(C)C)cc1O,inactive,–,inactive,inactive,inactive,–,6.11 µM (active),inactive,–,–,–,–

Structure (SMILES),Potency [1],Potency [2],Potency [3],outcome [4],Potency [5],outcome [6],Potency [7],outcome [8],Potency [9],"fluorescence, relative to Rose Bengal [4]","fluorescence, % of triamterene [5]","fluorescence, % of fluorescent control [6]"
CCOc1nc2cccc(C(=O)O)c2n1Cc1ccc(-c2ccccc2-c2nn[nH]n2)cc1,inactive,inactive,inactive,inactive,inactive,inactive,8.41 µM (active),inactive,–,–,–,–
C=CC(=O)OCC(C)OCC(C)OCC(C)OC(=O)C=C (stereo not given),–,–,inactive,inactive,inactive,–,–,–,24.3 µM (active),–,–,–
COC(Cc1ccccc1)OC,inactive,inactive,inactive,inactive,inactive,inactive,–,inactive,–,–,–,–
Cn1c(NCCN(CCO)CCCc2ccc([N+](=O)[O-])cc2)cc(=O)n(C)c1=O,inactive,inactive,inactive,inactive,inactive,–,–,inactive,–,–,–,–
C=C(C)C(=O)OCCN(C)C,inactive,–,–,inactive,inactive,inactive,–,–,inactive,–,–,–
CC(C)(C)c1ccc(OCC2CO2)cc1 (stereo not given),inactive,–,inactive,inactive,inactive,inactive,inactive,inactive,–,–,–,–
CC(C(=O)O)c1ccc(C(=O)c2ccccc2)s1 (stereo not given),inactive,–,–,–,–,–,–,–,–,-0.233% [at 18.6 µM],0.0309% [at 18.6 µM],-0.0493% [at 18.6 µM]
COc1ccc([C@@H]2Sc3ccccc3N(CCN(C)C)C(=O)[C@@H]2OC(C)=O)cc1,inactive,inactive,inactive,inactive,inactive,inactive,inactive,inactive,–,–,–,–
CCCCCCCCC(CO)CCCCCC (stereo not given),inactive,inactive,inactive,inactive,inactive,inactive,–,inactive,–,–,–,–
NC(N)=N/N=C/c1c(Cl)cccc1Cl,inactive,inactive,inactive,inactive,inactive,inactive,–,inactive,–,–,–,–
CC(Cc1cccc(C(F)(F)F)c1)NCCOC(=O)c1ccccc1 (stereo not given),inactive,–,inactive,inactive,inactive,inactive,–,inactive,–,–,–,–
O=S1(=O)N=C(O)c2ccccc21,–,inactive,inactive,inactive,inactive,inactive,inactive,inactive,–,–,–,–
O=C1CCCCCO1,inactive,–,–,inactive,inactive,inactive,–,inactive,–,–,–,–
OC(CCN1CCCCC1)(c1ccccc1)C1CCCCC1 (stereo not given),inactive,inactive,inactive,inactive,inactive,inactive,–,inactive,–,–,–,–
CCCCCOC(=O)COc1cc(N2C(=O)C3=C(CCCC3)C2=O)c(F)cc1Cl,inactive,inactive,inactive,inactive,inactive,inactive,–,inactive,–,–,–,–
CC(C(=O)O)c1ccc(-c2ccccc2)c(F)c1 (stereo not given),inactive,–,inactive,inactive,inactive,inactive,–,inactive,–,–,–,–
